Source: PubChem BioAssay
Potency and affinity values are given separately. Active and inactive are the calls of the source.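 The calls were made as follows: active = a fitted half-maximal concentration no higher than twice the top valid tested dose, with signal falling as cells die; inconclusive = flat curve between -70% and -30%, or poor fit; inactive = the rest, including signal rising instead of falling.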

Test: HeLa cell cytotoxicity, dose response, cytotoxicity control, ATP luminescence, cherry-pick samples (AID 687004);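 also: 0% = neutral control median and -100% = staurosporine 10 µM control median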
Details: HeLa viability, ATP luminescence (CellTiter-Glo), 48 h; series mostly up to 26 µM; activity change, negative = cytotoxicity: at the top concentration

Row | SMILES | activity change, negative = cytotoxicity | outcome
1 | COc1cccc(S(=O)(=O)N(C)C[C@H]2OCc3cnnn3CCCC(=O)N([C@H](C)CO)C[C@H]2C)c1 | 20.4% (inactive) | –
2 | COc1cccc(S(=O)(=O)Nc2ccc3c(c2)[C@H]2C[C@H](CC(=O)NCc4ccccc4F)O[C@@H](CO)[C@H]2O3)c1 | 2.25% (inactive) | –
3 | COCC(=O)NC[C@@H]1N[C@@H](CO)[C@H]1c1ccc(C2=CCCC2)cc1 | 27.9% (inactive) | –
4 | CCC(C)(C(=O)Nc1cccc(C)c1)N1CCC1=O (centres undefined) | 10.7% [at 46 µM] (inactive) | –
5 | Cc1ccc(NC(=O)[C@H](C)NC(=O)C2CCN(C(=O)[C@@H](N)C(C)C)CC2)cc1 | 8.24% (inactive) | –
6 | CNC(=O)C[C@@H]1CC[C@@H]2[C@H](COc3ccc(NC(=O)c4cc(C)on4)cc3C(=O)N2C)O1 | 24.9% [at 23.5 µM] (inactive) | –
7 | Cc1cc(C)c(N2CCCC2C(=O)Nc2cccc(C(F)(F)F)c2)c(C)c1 (centres undefined) | -31.3% [at 35 µM] (inactive) | –
8 | C/C=C/c1ccc([C@@H]2[C@@H](CO)N3CCCCN(C(=O)Nc4ccc(OC)cc4)C[C@H]23)cc1 | 0.011% (inactive) | –
9 | O=C(NCC[C@H]1CC[C@H](NS(=O)(=O)c2ccc(F)cc2)[C@@H](CO)O1)c1ccc2c(c1)OCO2 | 0.674% (inactive) | –
10 | Cc1noc(C)c1NC(=O)N(C)C[C@@H]1Oc2ccc(NC(=O)NC(C)C)cc2CC(=O)N([C@H](C)CO)C[C@H]1C | 27.1% (inactive) | –
11 | N#C[C@@H]1[C@@H](c2ccccc2)[C@@H](CO)N1C(=O)Cc1ccccc1 | -0.713% (inactive) | –
12 | CN1[C@@H]2c3ccc(-c4cccnc4)c(=O)n3C[C@@H]2[C@@H](CO)[C@@H]1C(=O)N1CCc2ccccc2C1 | -3.03% (inactive) | –
13 | CCCC(=O)Nc1ccc2c(c1)OC[C@@H](C)N(Cc1cncnc1)C[C@@H](C)[C@@H](OC)CN(C)C2=O | 16.4% (inactive) | –
14 | C/C=C/c1ccc([C@@H]2[C@@H](CNC(=O)C3CC3)N(C(=O)CC)[C@H]2CO)cc1 | -2.12% (inactive) | –
15 | C[C@@H]1CN([C@@H](C)CO)C(=O)c2cccc(NC(=O)c3ccncc3)c2O[C@H]1CN(C)C(=O)Nc1ccccc1 | 14.2% (inactive) | –
16 | CO[C@H]1CN(C)C(=O)c2ccc(NC(C)=O)cc2OC[C@H](C)N(C(=O)c2ccncc2)C[C@@H]1C | -0.069% (inactive) | –
17 | COc1ccc(CN(C)C[C@H]2OCCCC[C@@H](C)Oc3ccc(NC(=O)c4ccccc4)cc3C(=O)N([C@H](C)CO)C[C@@H]2C)cc1 | 1.5% [at 23.5 µM] (inactive) | –
18 | Cc1cc(C)c(NC(=O)C2CCCCN2C)c(C)c1 (centres undefined) | 3.11% (inactive) | –
19 | C[C@@H]1CN([C@@H](C)CO)C(=O)c2cccc(N(C)C)c2O[C@H]1CN(C)C(=O)Nc1ccc(C(F)(F)F)cc1 | 8.62% (inactive) | –
20 | Cc1noc(C)c1S(=O)(=O)N(C)C[C@@H]1OCCCC[C@@H](C)Oc2ccc(NC(=O)CCCCCC(=O)Nc3ccccc3N)cc2C(=O)N([C@H](C)CO)C[C@@H]1C | 12% (inactive) | –

Row | SMILES | activity change, negative = cytotoxicity | outcome
21 | CCC(=O)N1[C@@H]2Cn3c(cccc3=O)[C@H]1[C@@H](C(=O)NCc1ccccc1)[C@@H]2CO | -0.937% [at 23.5 µM] (inactive) | –
22 | CCS(=O)(=O)N1CCCCN2[C@H](CO)[C@@H](c3ccc(-c4ccc(C#N)cc4)cc3)[C@@H]2C1 | -1.29% (inactive) | –
23 | O=C(Cc1ccccc1)N[C@H]1C=C[C@@H](CC(=O)N2CCOCC2)O[C@H]1CO | 0.997% (inactive) | –
24 | C[C@@H]1CN([C@H](C)CO)C(=O)c2cc(NC(=O)Nc3cccc4ccccc34)ccc2O[C@H]1CN(C)C(=O)Nc1ccc(C(F)(F)F)cc1 | 0.731% [at 23.5 µM] (inactive) | –
25 | O=C(NC1CCCC1)N1CCCCN2[C@H](CO)[C@@H](c3ccc(-c4cncnc4)cc3)[C@H]2C1 | 12.7% (inactive) | –
26 | O=C(C[C@H]1C=C[C@H](NC(=O)C2CCC2)[C@@H](CO)O1)NC1CCC1 | 1.69% (inactive) | –
27 | CC(C)(C)NC(=O)CSc1ncnc2c1cnn2-c1ccccc1 | 2.29% (inactive) | –
28 | COc1ccc(-c2cnc3c(c2)C(=O)N([C@@H](C)CO)C[C@@H](C)[C@@H](CN(C)S(C)(=O)=O)O3)cc1 | -5.16% (inactive) | –
29 | C/C=C/c1cnc2c(c1)C(=O)N([C@@H](C)CO)C[C@@H](C)[C@@H](CN(C)C(=O)C1CCCCC1)O2 | 5.1% (inactive) | –
30 | C[C@@H]1CN([C@H](C)CO)C(=O)c2c(c3ccccc3n2C)-c2ccccc2CO[C@H]1CN(C)S(=O)(=O)c1cccs1 | 11.5% (inactive) | –
31 | Cc1cccc(C)c1NC(=O)C1NC(=O)CC1c1ccccc1 (centres undefined) | – | inactive
32 | CCC(=O)N1[C@@H]2Cn3c(ccc(C4=CCCCC4)c3=O)[C@H]1[C@@H](C(=O)N[C@H](C)c1ccccc1)[C@@H]2CO | 28.3% (inactive) | –
33 | C/C=C/c1ccc2c(c1)O[C@H](CN(C)S(=O)(=O)c1ccccc1)[C@H](C)CN([C@@H](C)CO)S2(=O)=O | 12.6% (inactive) | –
34 | COc1ccc(NC(=O)Nc2ccc3c(c2)C(=O)N([C@@H](C)CO)C[C@@H](C)[C@H](CN(C)C(=O)Cc2ccccc2)OCCCC[C@H](C)O3)cc1 | 10.4% (inactive) | –
35 | Cc1cccc(C)c1NC(=O)C(CCc1ccccc1)N1CCN(CCN(C)C)CC1 (centres undefined) | -0.989% (inactive) | –
36 | Cc1cccc(C)c1NC(=O)C(C)N1CCCCC1 (centres undefined) | -1.54% (inactive) | –
37 | Cc1noc(C)c1S(=O)(=O)Nc1ccc2c(c1)C(=O)N([C@@H](C)CO)C[C@H](C)[C@@H](CN(C)Cc1ccc3c(c1)OCO3)OCCCC[C@@H](C)O2 | 20.1% (inactive) | –
38 | CCCNC(=O)N1C[C@@H]2[C@H](c3ccccc31)[C@H](CO)N2Cc1ccc(OC)cc1 | -10.4% (inactive) | –
39 | O=C(c1cccc(F)c1)N1C[C@@H]2[C@H](c3ccccc31)[C@H](CO)N2Cc1cocn1 | 9.36% (inactive) | –
